Data on nine molecules can be found in PubChem BioAssay (EPA / NIEHS).

Molecules are shown by their SMILES. Records with an inconclusive call do not appear. The source made the active and inactive calls. The calls were made as follows, unless noted: active = hit-call score of the fitted dose curve at least 0.9, where 1 is the maximum; inactive = score below 0.9.

Assay [1] concerns the target Nuclear respiratory factor 1 (Homo sapiens) (UniProt Q16656). Kind of assay: ATG_NRF1_CIS: Attagene CIS-FACTORIAL HepG2 Assay for human Nuclear Respiratory Factor 1 (NRF1) Orphan Gene (AID 2282987). The following applies: HepG2 NRF1 cis-element reporter, Attagene multiplex; actives raise or lower the signal. Put shortly: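 HepG2 cells transiently transfected with multiple cis-regulated reporter units, exposed 24 h. Reporter mRNAs measured by RT-PCR, fluorescent labelling, HpaI digestion and capillary electrophoresis; bidirectional fitting against DMSO.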

The nature of assay [2]: ATG_NFI_CIS: Attagene CIS-FACTORIAL HepG2 Assay for human Nuclear Factor I (NFI) (AID 2282989). Particulars: HepG2 cis-regulatory reporter, NFI response element transcription; actives raise or lower the signal. Put shortly:
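Reporter transcripts were measured by RT-PCR with fluorescent primer extension and capillary electrophoresis 24 h post-treatment. HepG2 cells carried transiently transfected cis-regulated reporter constructs reporting endogenous factor activity; gain or loss fitted against DMSO baseline.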

The target of assay [3] is Myc proto-oncogene protein (Homo sapiens) (UniProt P01106). Briefly: ATG_Myc_CIS: Attagene CIS-FACTORIAL HepG2 Assay for human Myelocytomatosis (Myc) Proto-Oncogene Transcription Factor (AID 2282990). Particulars: HepG2, Attagene cis-reporter transcription factor activity; actives raise or lower the signal. Put shortly:
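Transiently transfected HepG2 cells bearing cis-promoter reporter units for endogenous transcription factors; 24 h exposure. Reporter mRNA measured by RT-PCR, 6-FAM primer extension, HpaI cut and capillary electrophoresis; bidirectional fit relative to DMSO.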

Assay [4] is described as follows: ATG_NF_kB_CIS: Attagene CIS-FACTORIAL HepG2 Assay for human Nuclear Factor Kappa B (NF-kB) (AID 2282991). The following applies: HepG2 Attagene cis-factorial NF-kB reporter mRNA; actives raise or lower the signal. In short, it runs like this: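 HepG2 cells transfected with cis-promoter-driven reporter units, so endogenous transcription factor activity is measured. Reporter mRNA quantified 24 h after dosing by RT-PCR and capillary electrophoresis, with bidirectional fitting against DMSO.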

Assay [5] can be described thus: ATG_NRF2_ARE_CIS: Attagene CIS-FACTORIAL HepG2 Assay for human Nuclear Factor Erythroid 2 Related Factor 2 (NFR2) response to Antioxidant Response Elements (ARE) (AID 2282992).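 As to AC50: reporter mRNA level measured by RT-PCR and capillary electrophoresis fluorescence.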 The following applies: HepG2 Attagene ARE/NRF2 reporter, transcription factor activity; actives raise or lower the signal. Put shortly: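 Multiplexed reporter mRNA profiling in HepG2 after a 24 h chemical exposure. Curves fitted in both directions relative to DMSO negative control.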

Assay [6] is described as follows: ATG_Oct_MLP_CIS: Attagene CIS-FACTORIAL HepG2 Assay for human Octamer-Binding Transcription Factor (Oct) (AID 2282993). Particulars: HepG2 Attagene cis-factorial Oct reporter, mRNA; actives raise or lower the signal. Put shortly:
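Readout is reporter transcript level from RT-PCR with fluorescent primer extension and capillary electrophoresis, fitted in both directions against DMSO. Transfected HepG2 reporter units report endogenous factor activity after 24 h dosing.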

Assay [7] addresses Cellular tumor antigen p53 (Homo sapiens) (UniProt P04637). Briefly: ATG_p53_CIS: Attagene CIS-FACTORIAL HepG2 Assay for human p53 Transcription Factor (AID 2282994). Particulars: HepG2 p53 cis-element reporter, Attagene mRNA; actives raise or lower the signal. Put shortly:
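Multiplexed reporter mRNA assay in human HepG2 liver cells; cis-regulated units report endogenous factor activity. Values come from bidirectional curve fitting against DMSO negative control after 24 h treatment.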

For assay [8], the target named is human Peroxisome Proliferator-activated Receptor alpha (PPARa), PPARA (gene 5465) (UniProt Q07869). Briefly: ATG_PPARa_TRANS: Attagene TRANS-FACTORIAL HepG2 Assay for human Peroxisome Proliferator-activated Receptor alpha (PPARa) (AID 2283001; active = hit-call score of the fitted dose curve at least 0.9, where 1 is the maximum). Put shortly: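 Measures transcriptional activity of an exogenous chimeric PPARa-Gal4 protein in transiently transfected HepG2 cells after 24 h dosing. Reporter mRNA quantified via RT-PCR and capillary electrophoresis; DMSO served as negative control.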
Chain of human Peroxisome Proliferator-activated Receptor alpha (PPARa), PPARA (gene 5465) (Q07869 whole entry, looked up, the tested form may be a part): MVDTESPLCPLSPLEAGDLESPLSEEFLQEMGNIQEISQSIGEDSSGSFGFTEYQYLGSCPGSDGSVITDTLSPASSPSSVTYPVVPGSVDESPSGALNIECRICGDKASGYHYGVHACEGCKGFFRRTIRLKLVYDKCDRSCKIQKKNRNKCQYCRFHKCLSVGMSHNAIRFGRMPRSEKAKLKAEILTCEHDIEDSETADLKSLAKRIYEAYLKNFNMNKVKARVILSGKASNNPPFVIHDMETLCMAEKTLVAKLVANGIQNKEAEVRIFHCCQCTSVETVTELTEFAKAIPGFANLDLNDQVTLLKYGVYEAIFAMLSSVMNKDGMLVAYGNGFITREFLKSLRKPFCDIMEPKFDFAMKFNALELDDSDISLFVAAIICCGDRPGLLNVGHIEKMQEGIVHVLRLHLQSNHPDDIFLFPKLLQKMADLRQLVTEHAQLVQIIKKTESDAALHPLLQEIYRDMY

Assay [9] has as its target human Peroxisome Proliferator-activated Receptor delta (PPARd), PPARD (gene 5467) (UniProt Q03181). Kind of assay: ATG_PPARd_TRANS: Attagene TRANS-FACTORIAL HepG2 Assay for human Peroxisome Proliferator-activated Receptor delta (PPARd) (AID 2283002; active = hit-call score of the fitted dose curve at least 0.9, where 1 is the maximum). In short, it runs like this:
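HepG2 cells transiently transfected with GAL4-UAS multiplexed reporter units driven by exogenous chimeric NR-GAL4 proteins; 24 h compound exposure. Reporter mRNA measured by RT-PCR, 6-FAM primer extension, HpaI digestion and capillary electrophoresis; gain of signal fitted relative to DMSO.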

Assay [10] has as its target Peroxisome proliferator-activated receptor gamma (Homo sapiens) (UniProt P37231). Briefly: ATG_PPARg_TRANS: Attagene TRANS-FACTORIAL HepG2 Assay for human Peroxisome Proliferator-activated Receptor-gamma (PPARg) (AID 2283007; active = hit-call score of the fitted dose curve at least 0.9, where 1 is the maximum). In short, it runs like this: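 HepG2 cells are transiently transfected with GAL4-UAS reporter units driven by chimeric NR-Gal4 fusions and dosed for 24 h. Reporter mRNA is quantified by RT-PCR, 6-FAM labelling, HpaI digestion and capillary electrophoresis. Induction is scored against DMSO.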

The target in assay [11] is Nuclear receptor subfamily 1 group I member 2 (Homo sapiens) (UniProt O75469). Kind of assay: ATG_PXR_TRANS: Attagene TRANS-FACTORIAL HepG2 Assay for human Pregnane X Receptor (PXR) (AID 2283008; active = hit-call score of the fitted dose curve at least 0.9, where 1 is the maximum). In short, it runs like this:
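Measures mRNA induction of a GAL4-UAS-driven reporter in human HepG2 cells transiently expressing PXR fused to Gal4, following 24 h treatment. DMSO served as negative control and baseline.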

Assay [12] deals with human Retinoic Acid Receptor gamma (RARg), RARG (gene 5916) (UniProt P13631). Kind of assay: ATG_RARg_TRANS: Attagene TRANS-FACTORIAL HepG2 Assay for human Retinoic Acid Receptor gamma (RARg) (AID 2283009; active = hit-call score of the fitted dose curve at least 0.9, where 1 is the maximum). In short, it runs like this:
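HepG2 cells transiently transfected with multiplexed reporter units expressing chimeric RARg-GAL4 and GAL4-UAS-driven reporters; 24 h compound exposure. Reporter mRNA quantified by RT-PCR with fluorescent labelling and capillary electrophoresis; gain-of-signal fitted relative to DMSO baseline.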

Assay [13] is described as follows: BSK_3C_uPAR: BioMAP Diversity Plus: 3C Assay for Urokinase-type plasminogen activator receptor (uPAR) Biomarker Activity (AID 2282998). Particulars: BioMAP 3C HUVEC, uPAR biomarker ELISA; actives raise or lower the signal. In short, it runs like this: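 Cell-surface uPAR on HUVEC (3C system) read by ELISA at 24 h post-treatment, with DMSO as baseline and fitting in both directions. Parallel cultures stained with SRB to flag overt cytotoxicity.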
A general note: An ELISA detects its analyte on a solid surface through an enzyme-linked reagent.

Assay [14] can be described thus: BSK_3C_VCAM1: BioMAP Diversity Plus: 3C Assay for Vascular cell adhesion molecule 1 (VCAM1) Biomarker Activity (AID 2282999). Particulars: BioMAP 3C HUVEC, VCAM1 ELISA, cytokine-stimulated; actives raise or lower the signal. In short, it runs like this:
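Human umbilical vein endothelial cells (3C system), biomarker read by ELISA 24 h after dosing; bidirectional fit against DMSO baseline. Cytotoxicity tracked by SRB total-protein staining in parallel cultures at biomarker time.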

Assay [15] is described as follows: BSK_4H_Eotaxin3: BioMAP Diversity Plus: 4H Assay for Eotaxin 3 Biomarker Activity (AID 2283000).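 Also: CCL26 protein level quantified by ELISA in parallel with SRB cytotoxicity check.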 The following applies: primary human endothelial cells (HUVEC); actives raise or lower the signal. Put shortly:
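ELISA quantitation of CCL26 (Eotaxin-3) protein from chemically dosed human vascular endothelial cells at 24 h; increases and decreases both scored relative to DMSO-treated baseline.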

Assay [16] is described as follows: BSK_3C_Proliferation: Cell Proliferation Assessment in the BioMAP Diversity Plus: 3C Assay (AID 2283006). The following applies: primary human endothelial cells (HUVEC). In short, it runs like this: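 Human umbilical vein endothelial cells were grown sub-confluent and exposed to chemical for 48 h, then fixed with 10% TCA and stained with 0.1% sulforhodamine B; absorbance at 560 nm gave relative cell number, fitted bidirectionally against DMSO baseline.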

A short description of assay [17]: BSK_3C_TissueFactor: BioMAP Diversity Plus: 3C Assay for Tissue Factor Biomarker Activity (AID 2282997). The following applies: BioMAP 3C HUVEC, tissue factor biomarker readout; actives raise or lower the signal. In short, it runs like this:
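Endothelial monolayers (human umbilical vein, primary) are dosed, incubated 24 h, and assayed for Tissue Factor by ELISA; DMSO serves as negative control for bidirectional fitting.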

Read-out in assay [18]: Intercellular Adhesion Molecule 1 (ICAM1), ICAM1 (gene 3383)
Kind of assay: BSK_3C_ICAM1: BioMAP Diversity Plus: 3C Assay for Intercellular Adhesion Molecule 1 (ICAM1) Biomarker Activity (AID 2283003). Particulars: primary human endothelial cells (HUVEC); actives raise or lower the signal. In short, it runs like this:
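Primary human umbilical vein endothelial cells in the BioMAP 3C system were exposed to chemicals for 24 h, then ICAM-1 was quantified by ELISA. Activity was fitted bidirectionally against the DMSO negative control baseline.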

Assay [19] deals with Retinoic acid receptor alpha (Homo sapiens) (UniProt P10276). Briefly: ATG_RARa_TRANS: Attagene TRANS-FACTORIAL HepG2 Assay for human Retinoic Acid Receptor alpha (RARa) (AID 2283005; active = hit-call score of the fitted dose curve at least 0.9, where 1 is the maximum). Put shortly: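 HepG2 transiently transfected with multiplex GAL4-UAS reporter units including a human RARa–GAL4 chimera; 24 h compound exposure. Reporter mRNA quantified by RT-PCR, 6-FAM labeling and capillary electrophoresis; gain of signal versus DMSO.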
Chain of Retinoic acid receptor alpha (Homo sapiens) (P10276 whole entry, looked up, the tested form may be a part): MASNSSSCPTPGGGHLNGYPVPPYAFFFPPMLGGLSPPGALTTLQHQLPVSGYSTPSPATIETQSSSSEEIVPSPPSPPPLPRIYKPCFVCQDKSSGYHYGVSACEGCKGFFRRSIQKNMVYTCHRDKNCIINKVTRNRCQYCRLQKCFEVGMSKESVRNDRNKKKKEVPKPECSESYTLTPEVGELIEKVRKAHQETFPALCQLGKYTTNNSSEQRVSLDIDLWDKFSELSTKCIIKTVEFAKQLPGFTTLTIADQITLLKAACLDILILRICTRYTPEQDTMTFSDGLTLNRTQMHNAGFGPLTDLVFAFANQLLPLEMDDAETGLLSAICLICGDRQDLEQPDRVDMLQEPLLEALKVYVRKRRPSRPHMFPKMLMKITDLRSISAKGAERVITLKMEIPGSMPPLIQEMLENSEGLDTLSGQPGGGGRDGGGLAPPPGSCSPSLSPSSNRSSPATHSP

The target of assay [20] is human Retinoic Acid Receptor beta (RARb), RARB (gene 5915) (UniProt P10826). Briefly: ATG_RARb_TRANS: Attagene TRANS-FACTORIAL HepG2 Assay for human Retinoic Acid Receptor beta (AID 2283004; active = hit-call score of the fitted dose curve at least 0.9, where 1 is the maximum). Put shortly: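 Fluorescent capillary-electrophoresis detection of GAL4-UAS reporter mRNA defines the endpoint, with induction over DMSO-treated wells scored as activity. Transiently transfected human hepatoma HepG2 cells expressing exogenous NR–Gal4 proteins are exposed to test chemicals for 24 h.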
Chain of human Retinoic Acid Receptor beta (RARb), RARB (gene 5915) (P10826 whole entry, looked up, the tested form may be a part): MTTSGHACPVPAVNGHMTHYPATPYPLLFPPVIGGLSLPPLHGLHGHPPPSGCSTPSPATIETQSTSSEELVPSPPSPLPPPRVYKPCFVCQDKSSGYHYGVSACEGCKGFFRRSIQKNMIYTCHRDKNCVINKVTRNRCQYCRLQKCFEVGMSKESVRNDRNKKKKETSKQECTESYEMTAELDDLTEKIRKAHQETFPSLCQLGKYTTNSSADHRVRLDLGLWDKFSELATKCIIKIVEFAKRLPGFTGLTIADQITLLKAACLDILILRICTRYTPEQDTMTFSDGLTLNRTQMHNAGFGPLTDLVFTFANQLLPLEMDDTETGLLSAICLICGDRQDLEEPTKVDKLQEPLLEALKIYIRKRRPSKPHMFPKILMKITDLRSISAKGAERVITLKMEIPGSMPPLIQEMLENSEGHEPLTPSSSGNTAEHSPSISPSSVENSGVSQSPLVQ

Chain of Myc proto-oncogene protein (Homo sapiens) (P01106 whole entry, looked up): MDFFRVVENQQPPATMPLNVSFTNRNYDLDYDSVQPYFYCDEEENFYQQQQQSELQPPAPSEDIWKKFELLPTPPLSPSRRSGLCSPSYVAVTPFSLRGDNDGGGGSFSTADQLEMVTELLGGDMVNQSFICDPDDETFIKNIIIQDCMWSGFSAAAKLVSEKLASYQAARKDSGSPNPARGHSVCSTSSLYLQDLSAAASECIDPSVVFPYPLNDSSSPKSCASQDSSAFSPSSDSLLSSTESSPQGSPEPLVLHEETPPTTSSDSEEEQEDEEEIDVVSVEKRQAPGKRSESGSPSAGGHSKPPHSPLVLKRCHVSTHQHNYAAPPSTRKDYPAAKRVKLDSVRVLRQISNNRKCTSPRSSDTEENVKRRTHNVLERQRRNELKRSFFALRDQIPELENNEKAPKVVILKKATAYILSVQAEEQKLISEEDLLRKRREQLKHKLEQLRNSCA
Chain of Nuclear respiratory factor 1 (Homo sapiens) (Q16656 whole entry, looked up): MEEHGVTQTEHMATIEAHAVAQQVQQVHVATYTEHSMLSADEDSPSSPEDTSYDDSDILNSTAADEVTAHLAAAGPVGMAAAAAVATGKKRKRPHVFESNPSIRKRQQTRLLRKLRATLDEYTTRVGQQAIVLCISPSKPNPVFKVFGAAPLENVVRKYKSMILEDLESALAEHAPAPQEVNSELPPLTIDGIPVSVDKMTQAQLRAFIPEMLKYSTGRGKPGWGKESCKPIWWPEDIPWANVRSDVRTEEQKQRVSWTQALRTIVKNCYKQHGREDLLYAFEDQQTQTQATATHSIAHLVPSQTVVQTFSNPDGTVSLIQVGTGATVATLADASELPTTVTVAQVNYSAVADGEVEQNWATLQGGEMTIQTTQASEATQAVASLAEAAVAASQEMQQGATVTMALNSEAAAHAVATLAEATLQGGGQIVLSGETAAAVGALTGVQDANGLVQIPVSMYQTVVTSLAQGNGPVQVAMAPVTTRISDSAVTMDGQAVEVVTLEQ
Chain of human Retinoic Acid Receptor gamma (RARg), RARG (gene 5916) (P13631 whole entry, looked up, the tested form may be a part): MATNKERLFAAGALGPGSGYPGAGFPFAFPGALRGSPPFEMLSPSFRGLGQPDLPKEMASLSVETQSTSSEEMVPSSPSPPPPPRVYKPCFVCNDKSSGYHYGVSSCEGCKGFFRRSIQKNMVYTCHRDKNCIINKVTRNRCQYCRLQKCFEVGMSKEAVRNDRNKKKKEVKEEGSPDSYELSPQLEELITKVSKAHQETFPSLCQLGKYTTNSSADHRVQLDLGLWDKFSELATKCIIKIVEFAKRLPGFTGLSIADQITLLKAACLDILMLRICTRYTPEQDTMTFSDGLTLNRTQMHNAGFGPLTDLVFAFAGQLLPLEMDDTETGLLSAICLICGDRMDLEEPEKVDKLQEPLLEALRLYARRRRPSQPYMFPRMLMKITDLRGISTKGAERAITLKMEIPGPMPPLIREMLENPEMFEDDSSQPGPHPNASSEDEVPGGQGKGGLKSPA
Chain of Peroxisome proliferator-activated receptor gamma (Homo sapiens) (P37231 whole entry, looked up, the tested form may be a part): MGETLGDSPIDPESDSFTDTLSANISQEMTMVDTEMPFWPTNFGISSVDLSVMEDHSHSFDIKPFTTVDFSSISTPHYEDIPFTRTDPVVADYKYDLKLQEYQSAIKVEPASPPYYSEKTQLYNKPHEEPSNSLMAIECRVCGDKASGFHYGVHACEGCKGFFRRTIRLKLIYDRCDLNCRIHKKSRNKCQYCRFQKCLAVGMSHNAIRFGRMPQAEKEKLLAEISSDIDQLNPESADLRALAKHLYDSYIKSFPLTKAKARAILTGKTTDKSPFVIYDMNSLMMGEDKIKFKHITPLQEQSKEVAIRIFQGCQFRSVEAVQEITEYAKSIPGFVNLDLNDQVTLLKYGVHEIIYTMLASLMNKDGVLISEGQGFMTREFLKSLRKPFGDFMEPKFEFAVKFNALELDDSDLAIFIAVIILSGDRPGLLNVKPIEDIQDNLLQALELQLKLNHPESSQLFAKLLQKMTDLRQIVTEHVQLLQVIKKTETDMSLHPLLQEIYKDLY
Chain of Nuclear receptor subfamily 1 group I member 2 (Homo sapiens) (O75469 whole entry, looked up, the tested form may be a part): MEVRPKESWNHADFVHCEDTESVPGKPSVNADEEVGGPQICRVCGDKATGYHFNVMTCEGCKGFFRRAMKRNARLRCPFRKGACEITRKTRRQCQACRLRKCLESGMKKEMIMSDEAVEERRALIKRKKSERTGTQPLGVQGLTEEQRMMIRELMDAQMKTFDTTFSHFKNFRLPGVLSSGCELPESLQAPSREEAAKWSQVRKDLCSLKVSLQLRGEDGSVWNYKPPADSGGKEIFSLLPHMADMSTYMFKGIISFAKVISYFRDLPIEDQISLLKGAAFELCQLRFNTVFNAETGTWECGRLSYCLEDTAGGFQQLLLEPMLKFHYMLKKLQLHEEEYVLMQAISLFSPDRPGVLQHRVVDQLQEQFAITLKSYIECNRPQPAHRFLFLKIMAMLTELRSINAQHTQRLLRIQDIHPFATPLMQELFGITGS
Chain of human Peroxisome Proliferator-activated Receptor delta (PPARd), PPARD (gene 5467) (Q03181 whole entry, looked up, the tested form may be a part): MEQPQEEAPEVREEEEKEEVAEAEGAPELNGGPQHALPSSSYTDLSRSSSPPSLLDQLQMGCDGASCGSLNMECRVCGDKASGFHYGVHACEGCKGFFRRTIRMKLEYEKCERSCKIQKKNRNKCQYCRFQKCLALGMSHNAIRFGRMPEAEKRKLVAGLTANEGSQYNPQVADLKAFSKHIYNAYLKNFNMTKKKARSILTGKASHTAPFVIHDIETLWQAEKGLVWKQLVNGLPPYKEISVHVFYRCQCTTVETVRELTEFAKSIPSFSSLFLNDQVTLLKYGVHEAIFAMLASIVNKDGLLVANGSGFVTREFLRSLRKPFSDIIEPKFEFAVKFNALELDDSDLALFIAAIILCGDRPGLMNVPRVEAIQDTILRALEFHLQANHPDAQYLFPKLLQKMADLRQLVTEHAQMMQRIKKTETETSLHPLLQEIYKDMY
Chain of Cellular tumor antigen p53 (Homo sapiens) (P04637 whole entry, looked up): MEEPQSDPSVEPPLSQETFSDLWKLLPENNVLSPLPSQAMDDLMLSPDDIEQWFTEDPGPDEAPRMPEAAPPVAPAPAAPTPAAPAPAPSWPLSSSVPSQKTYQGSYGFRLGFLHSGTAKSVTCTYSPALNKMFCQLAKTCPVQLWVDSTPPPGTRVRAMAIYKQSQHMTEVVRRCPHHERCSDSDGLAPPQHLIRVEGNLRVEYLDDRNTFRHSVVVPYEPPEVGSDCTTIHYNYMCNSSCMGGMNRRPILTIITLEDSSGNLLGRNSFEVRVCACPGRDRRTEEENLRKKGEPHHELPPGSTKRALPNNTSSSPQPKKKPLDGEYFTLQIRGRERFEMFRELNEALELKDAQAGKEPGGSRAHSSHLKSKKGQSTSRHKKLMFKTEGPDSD

For `Nc1ccc(S(=O)(=O)Nc2nccs2)cc1`, the molecule was classed as inactive in assay [1], in assay [2], in assay [3], in assay [4], in [5] and in assay [6]. Besides, the call in [7], in [8], in [9], in [10], in assay [11] and in [12] was inactive.
Take `Cc1ccc(S(=O)(=O)NCl)cc1`: the result in assay [1], in assay [2], in assay [3], in [5], in [6] and in assay [7] was inactive. The molecule was called inactive in assay [8], in assay [9], in assay [10] and in assay [11].
A word on the AC50: it is the midpoint of the concentration-response curve, whichever way the signal moves. Regarding `Nc1ccc([N+](=O)[O-])cc1O`, the molecule was called inactive in assay [1], in assay [3], in assay [4], in [6], in [7] and in assay [13]. Moreover, the result in assay [14], in [15], in assay [9], in assay [16], in assay [10] and in assay [11] was inactive. Also, the half-maximal activity concentration (AC50) in assay [5] was 16.1 µM (active).
On to `O=S(=O)(OCC(F)F)C(F)(F)F`, for which the molecule was classed as inactive in [1], in assay [3], in assay [4], in [5], in [6] and in assay [7]. The result in assay [17], in assay [13], in [14], in assay [8], in assay [9] and in assay [18] was inactive. Besides, the molecule was called inactive in [10] and in assay [11].
As to `CCCCCCC(C)OC(=O)CCCCC(=O)OC(C)CCCCCC` (stereo not drawn), the molecule was called inactive in assay [2], in assay [3], in [4], in assay [5], in assay [6] and in assay [7]. The outcome in assay [17], in assay [13], in [14], in assay [15], in assay [8] and in assay [9] was inactive. Moreover, the result in [18], in assay [16], in [10] and in assay [11] was inactive.
Regarding `[Co]`, the result in [1], in assay [3], in assay [4], in assay [5], in assay [7] and in [19] was inactive. Further, the outcome in [10] and in assay [12] was inactive. In assay [11], the AC50 was 22.1 µM (active).
Regarding `OCC(F)(F)C(F)(F)C(F)(F)F`, the molecule was classed as inactive in assay [1], in assay [3], in assay [4], in [5], in assay [7] and in assay [17]. The outcome in assay [13], in [14], in assay [8], in assay [9], in assay [20] and in [19] was inactive. Moreover, the result in assay [10], in assay [11] and in assay [12] was inactive.
As to `CCCCCC=O`, the outcome in assay [1], in assay [3], in assay [5], in assay [8], in assay [9] and in [10] was inactive.
For the molecule `FC(F)(F)C(F)(F)C(F)(F)CI`, the molecule was called inactive in [1], in [3], in assay [4], in assay [5], in assay [6] and in [13]. For the same molecule, the outcome in assay [14], in assay [15], in assay [18], in [20], in [19] and in assay [16] was inactive. For the same molecule, in assay [11], the call was inactive.
